Assay in all cases: NCI-60 one-dose screen, 48 h (100 = growth as untreated, 0 = no growth, -100 = all killed)
Details in all cases: 10 µM unless noted

Assay [1] has as its system SR leukemia.
Assay [2] relates to RPMI-8226 leukemia.
The subject of assay [3] is OVCAR-8 ovarian.
The test system of assay [4] is OVCAR-5 ovarian.
Assay [5] relates to OVCAR-4 ovarian.
For assay [6], the system named is SK-OV-3 ovarian.
For assay [7], the system named is IGROV1 ovarian.
For assay [8], the system named is OVCAR-3 ovarian.
For assay [9], the system named is HS 578T breast.
Assay [10] deals with NCI/ADR-RES ovarian.
The subject of assay [11] is T-47D breast.
Assay [12] deals with BT-549 breast.
Assay [13] deals with MDA-MB-435 melanoma.
For assay [14], the system named is SW-620 colon.
The test system of assay [15] is MCF7 breast.
The test system of assay [16] is HCT-116 colon.
Assay [17] has as its system HCC-2998 colon.
Assay [18] relates to KM12 colon.

Among the data in PubChem BioAssay (NCI) are growth values, retold here.

Compounds without any hit were thinned out: in the full panel of roughly 83,000, 20% have a hit.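 A percent growth of 40 corresponds to 60% growth inhibition; 0 means no net growth; -100 means all cells died. Active threshold: below 10.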 Values without a mark were called inactive. Active and inactive are the calls of the source.

On to `C#CCOc1cccc(Nc2ncnc3cc(NC(=O)CCl)ccc23)c1`, for which the growth is -47.7% (active) in [1]; -43.9% (active) in assay [2]; -30.2% (active) in assay [3]; -73% (active) in assay [4]; -41% (active) in [5]; -55.8% (active) in [6]. Further, the growth in [7] is -64.6% (active); in assay [8], -76.7% (active); in assay [9] it was -1.12% (active); in assay [10], -21.9% (active); in assay [11] it was -48.9% (active); in assay [12], -55.4% (active). Besides, the growth in assay [13] is -75.2% (active); in assay [14], -49.7% (active); in [15], -15.9% (active); in assay [16] it was -61.1% (active); in [17], -67.2% (active); in [18] it was -69.5% (active).

As for `C=C[C@@]1(C)CC(=O)[C@@H](C(C)(C)c2cn(C)c3ccc(Br)cc23)C[C@@H]1O[Si](C)(C)C(C)(C)C`, the growth in assay [1] was 103%; in assay [2] it was 87.5%; in [3], 101%; in assay [4] it was 106%; in [5] it was 94.2%; in assay [6], 115%. The growth in assay [7] is 112%; in assay [8], 103%; in assay [9], 112%; in [10], 101%; in [11] it was 89.6%; in assay [12], 111%. In addition, the growth in [13] was 101%; in assay [14], 97.3%; in assay [15], 80.1%; in [16], 89.7%; in assay [17], 109%; in [18], 100%.

Turning to `CC1(C)CC[C@]23CC[C@]4(C)[C@H](CC[C@@H]5[C@@]6(C)C/C(=C/O)C(=O)C(C)(C)[C@@H]6CC[C@]54C)[C@H]2[C@H]1OC3`, the growth is 95.1% in assay [1]; 100% in [2]; 104% in assay [3]; 107% in [4]; 111% in assay [5]; 110% in assay [6]. The growth is 106% in assay [7]; 121% in [8]; 111% in assay [9]; 104% in [10]; 114% in assay [11]; 111% in assay [12]. Moreover, the growth in assay [13] is 97.7%; in assay [14], 103%; in assay [15], 85.7%; in assay [16] it was 105%; in assay [17], 110%; in assay [18], 114%.

As for `N#Cc1c(-c2ccccc2)cc(-c2ccccc2)n(CCCCC(=O)NO)c1=O`, the growth was 7.41% (active) in assay [1]; 0.83% (active) in assay [2]; 15.6% in [3]; 13.6% in [4]; 34% in [5]; 42.1% in assay [6]. Moreover, the growth in assay [7] is 20%; in [8] it was 20.5%; in [9], 27.4%; in assay [10], -16.2% (active); in assay [11], 9.65% (active); in assay [12], 52.8%. In addition, the growth in assay [13] is -13.7% (active); in [14], 11.5%; in assay [15] it was 20.5%; in assay [16], 5.09% (active); in assay [17], 29.3%; in assay [18] it was 22.9%.

As to `CCN1C2CCC1/C(=C\c1ccccc1)C(=O)/C2=C/c1ccccc1`, the growth in [1] is 27.3%; in assay [2] it was 38.2%; in assay [3], 22.5%; in assay [4], 88.3%; in assay [5], 46.1%; in [6], 78.5%. Moreover, the growth in [7] was 49.9%; in [8] it was 13%; in [9], 71.4%; in assay [10] it was 15.1%; in assay [11], 56.9%; in assay [12], 48.6%. For the same molecule, the growth in assay [13] is 30.7%; in assay [14], 42.4%; in assay [15] it was 25.2%; in assay [16], 15.6%; in assay [17], 80.1%; in [18] it was 20.6%.

Turning to `COC(=O)c1ccc2c(c1)c1c(C)c3cnccc3c(C)c1n2C`, the growth in assay [1] is 18.2%; in [2], -15.4% (active); in assay [3] it was 0.0639% (active); in assay [4] it was -33.3% (active); in assay [5], -14.8% (active); in assay [6], -15.3% (active). In addition, the growth in assay [7] was -33.1% (active); in [8], -26% (active); in [9], -15% (active); in [10], -25% (active); in assay [11], -21.6% (active); in [12], -4.33% (active). Also, the growth in assay [13] is 6.89% (active); in assay [14] it was -6.12% (active); in assay [15], -37.1% (active); in assay [16], -59.8% (active); in assay [17], 1.42% (active); in assay [18], 1.9% (active).

As for `Cn1c2ccccc2c2c3c(c4c5cc(Br)ccc5n(C)c4c21)C(=O)N(O)C3=O`, the growth was 18.6% in assay [1]; 10.8% in assay [2]; 24.8% in assay [3]; 92.6% in assay [4]; 53.7% in assay [5]; 3.4% (active) in assay [6]. Also, the growth in assay [7] is 21.5%; in assay [8], 6.42% (active); in assay [9], 61.9%; in [10] it was 6.86% (active); in assay [11] it was -11.2% (active); in assay [12], 41.2%. Besides, the growth in assay [13] was 22.8%; in assay [14] it was 18%; in [15], 10.7%; in assay [16], 4.46% (active); in assay [17], 57.5%; in assay [18] it was 34.1%.

In the case of `Cc1ccc2cnc(N)c(C#Cc3cc(C(=O)Nc4ccc(CN5CCN(C)CC5)c(C(F)(F)F)c4)cnc3C)c2c1`, the growth in assay [1] was -36.1% (active); in assay [2], -40.6% (active); in [3], 48.4%; in [4], -59.1% (active); in [5], 37.6%; in assay [6], 50.5%. Moreover, the growth was 11% in [7]; 32.4% in [8]; -12.4% (active) in assay [9]; 22.8% in assay [10]; 66.8% in [11]; 16.5% in assay [12]. Besides, the growth was -69.3% (active) in [13]; -77.3% (active) in assay [14]; -50.8% (active) in assay [15]; -83.9% (active) in [16]; 54% in assay [17]; 0.561% (active) in [18].

Take `N=C(N)c1ccc(-c2ccc(-c3ccccc3)o2)o1`: the growth in assay [1] was -15% (active); in assay [2], 9.58% (active); in assay [3], 34.4%; in [4] it was 72.8%; in [5], 63.1%; in assay [6], 45.9%. The growth was 45.3% in assay [7]; 17% in [8]; 45.6% in assay [9]; 36.3% in assay [10]; 32.8% in assay [11]; 64.6% in assay [12]. In addition, the growth is -32.9% (active) in [13]; 1.14% (active) in [14]; 20.6% in assay [15]; 19.4% in assay [16]; 46.9% in assay [17]; 16.6% in assay [18].
